Assay results published in PubChem BioAssay (NCI).
Compounds without any hit were thinned out: in the full panel of roughly 83,000, 20% have a hit.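 Step 1: grow cells in 96-well plates. Step 2: add test compound at a single concentration. Step 3: incubate 48 h. Step 4: record percent growth.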 Unmarked numbers belong to inactive results. Active and inactive are the calls of the source. How the source made its calls: active means growth percent below 10; inactive means the rest.

system: UACC-62 melanoma; assay: NCI-60 one-dose screen, 48 h (100 = growth as untreated, 0 = no growth, -100 = all killed); conditions: 10 µM unless noted

Row | Compound | growth
1 | Cn1cc(-c2cc3nc(-c4cn(C)c5ncccc45)cc(N)n3n2)c2cc(Cl)ccc21 | -99.6% (active)
2 | CC12CC[C@@H]3[C@]4(C)COC(c5c(F)cccc5F)O[C@@H]4CC[C@@]3(C)[C@@H]1CC(C1=CCOC1=O)O2 (some centres not stated) | 50.4%
3 | Cc1nc(Nc2ncc(C(=O)Nc3c(C)cccc3Cl)s2)cc(N2CCN(CCCNC(=O)COc3ccc(C4CCC(=O)NC4=O)cc3)CC2)n1 (configuration not stated) | 55.4%
4 | Cn1cc(NC(=O)c2cc(NC(=O)c3ccc(/C=C/c4ccccc4)cc3)cn2C)cc1C(=O)NCCCN1CCOCC1 | -89% (active)
5 | Cc1ccccc1[C@H]1C(C(=O)c2ccc(Cl)cc2)C2(N[C@@H]1c1ccccc1)C(=O)Nc1ccc(Br)cc12 (some centres not stated) | 11.2%
6 | Brc1ccc(N/N=C/c2c[nH]c3ccc(Br)cc23)nc1 | -57% (active)
7 | C=C1CCC2C3(C)COC(c4ccccc4)OC3CCC2(C)C1CC(Sc1ccccc1)C1=CCOC1=O (configuration not stated) | 39.5%
8 | Clc1cccc(N/N=C/c2c[nH]c3ccc(Br)cc23)n1 | 1.6% (active)
9 | COc1c(F)ccc(C(=O)Nc2ccc3nc(NC(=O)C4CCCN(S(=O)(=O)c5cccc(C(F)(F)F)c5)C4)sc3c2)c1F (configuration not stated) | 83.3%
10 | O=c1oc2ccc(Br)cc2cc1C1=CSc2nc3sc4c(c3c(=O)n2N=C1)CCCC4 | 71.7%
11 | CC(=O)/C=C/c1cccc2c1C(=O)NC(C)(c1cc3cc(Br)ccc3oc1=O)N2 (configuration not stated) | 13%
12 | O=c1[nH]c(=O)c2c(-c3cc4ccccc4oc3=O)ccnc2[nH]1 | 82.7%
